Laboratory results published in PubChem BioAssay (NCATS).
Records with an inconclusive call do not appear. Calls of active or inactive are those of the source. Calls follow the shape of the dose curve; as a rule, active = well fitted curve in the direction sought with a large enough effect; inconclusive = small, poorly fitted or top-dose-only effect, or another doubt; inactive = no such curve, though single readings can be large; an effect the other way counts as inactive or inconclusive.

Tests used:
[1] = NS1 protein of Zika virus - qHTS assay to identify small molecule inhibitors in human HEK 293 cells (AID 1347053); also: series mostly up to about 46 µM; nearly all actives have a fitted effect of over 55% in size
Summary of the method: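 HEK 293 cells pretreated with compound for 1 h, then infected with ZIKV MR766 (MOI 0.5) for 24 h at 37 C. NS1 detected by TR-FRET with two anti-NS1 antibodies; normalized to uninfected (0%) and infected (100%) wells.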

[2] = qHTS of pediatric cancer cell lines to identify multiple opportunities for drug repurposing: Primary screen for TC32 cells (AID 1347089); also: nearly all actives have a fitted effect of over 60% in size
Summary of the method: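 Luminescent CellTiter-Glo read-out of metabolically active TC32 cells after 48 h compound exposure. Primary: MIPE 11-point, 0.78 nM–46 µM; NPC 8-point, 0.59 nM–46 µM. Confirmatory: 11-point dilutions.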

[3] = qHTS of pediatric cancer cell lines to identify multiple opportunities for drug repurposing: Primary screen for DAOY cells (AID 1347090); also: series mostly up to about 46 µM; nearly all actives have a fitted effect of over 55% in size
Summary of the method: (§1)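 Eight- or eleven-point concentration series, 48 h treatment at 37 degrees C in growth media; readout CellTiter-Glo luminescence. Potency and efficacy were taken from the concentration-response curves.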

[4] = qHTS of pediatric cancer cell lines to identify multiple opportunities for drug repurposing: Primary screen for A673 cells (AID 1347092); also: nearly all actives have a fitted effect of over 45% in size
Summary of the method: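 A673 cells (500-1,000 cells/well in growth media) were pre-incubated 5 h at 37 degrees C, then exposed to compounds for 48 h. Viability was read as CellTiter-Glo luminescence; concentration-response curves came directly from the primary screen.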

[5] = qHTS of pediatric cancer cell lines to identify multiple opportunities for drug repurposing: Primary screen for SK-N-MC cells (AID 1347093); also: series mostly up to about 46 µM
Summary of the method: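 Metabolically active cells were quantified by ATP-dependent luminescence (CellTiter-Glo, 15 min at room temperature) following 48 h treatment. Cells had been plated at 500-1,000 per well and settled for 5 h beforehand.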

[6] = qHTS of pediatric cancer cell lines to identify multiple opportunities for drug repurposing: Primary screen for BT-37 cells (AID 1347094); also: series mostly up to about 57 µM
Summary of the method: (§2)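 Cells plated at 500-1,000/well in growth medium, compounds added after 5 h. MIPE tested at 11 points (from 0.78 nM), NPC at 8 points (from 0.59 nM). CellTiter-Glo luminescence after 48 h; concentration-response curves from primary screen.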

[7] = qHTS of pediatric cancer cell lines to identify multiple opportunities for drug repurposing: Primary screen for NB-EBc1 cells (AID 1347095)
Summary of the method: as §2

[8] = qHTS of pediatric cancer cell lines to identify multiple opportunities for drug repurposing: Primary screen for U-2 OS cells (AID 1347096); also: nearly all actives have a fitted effect of over 50% in size
Summary of the method: (§3)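 Cells (500-1,000/well) in growth media were settled 5 h at 37 degrees C, then given compounds for 48 h. Viability was read as CellTiter-Glo luminescence. Primary runs used MIPE at 11 points (0.78 nM-46 µM) and NPC at 8 points (0.59 nM-46 µM); follow-ups used 11 points.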

[9] = qHTS of pediatric cancer cell lines to identify multiple opportunities for drug repurposing: Primary screen for SK-N-SH cells (AID 1347098);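 also: DMSO served as neutral control and bortezomib at 2.3 µM as positive control; nearly all actives have a fitted effect of over 65% in size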
Summary of the method: (§4)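 Cells (500-1,000/well) rested 5 h, then received compounds for 48 h; metabolically active cells were measured by CellTiter-Glo luminescence. Final concentrations spanned up to 46 µM (MIPE, 11-point) or 0.59 nM-46 µM (NPC, 8-point) in primary screens, 11-point in follow-ups.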

[10] = qHTS of pediatric cancer cell lines to identify multiple opportunities for drug repurposing: Primary screen for NB1643 cells (AID 1347099); also: nearly all actives have a fitted effect of over 50% in size
Summary of the method: as §2

[11] = qHTS of pediatric cancer cell lines to identify multiple opportunities for drug repurposing: Primary screen for LAN-5 cells (AID 1347100)
Summary of the method: as §3

[12] = qHTS of pediatric cancer cell lines to identify multiple opportunities for drug repurposing: Primary screen for Rh18 cells (AID 1347102); also: nearly all actives have a fitted effect of over 65% in size
Summary of the method: as §3

[13] = qHTS of pediatric cancer cell lines to identify multiple opportunities for drug repurposing: Primary screen for SJ-GBM2 cells (AID 1347091)
Summary of the method: as §1

[14] = qHTS of pediatric cancer cell lines to identify multiple opportunities for drug repurposing: Primary screen for Saos-2 cells (AID 1347097); also: nearly all actives have a fitted effect of over 40% in size; also: potency is read from the fitted curve at half-maximal effect
Summary of the method: as §2

[15] = qHTS of pediatric cancer cell lines to identify multiple opportunities for drug repurposing: Primary screen for BT-12 cells (AID 1347101); also: nearly all actives have a fitted effect of over 25% in size
Summary of the method: as §4

[16] = qHTS of pediatric cancer cell lines to identify multiple opportunities for drug repurposing: Primary screen for OHS-50 cells (AID 1347103); also: nearly all actives have a fitted effect of over 40% in size; also: potency is read from the fitted curve at half-maximal effect
Summary of the method: as §4

Measured: Potency

CN1CCC(OC(c2ccccc2)c2ccccc2)CC1
inactive: [1] | [2] | [3] | [4] | [5] | [6] | [7] | [8] | [9] | [10] | [11] | [12]

NCc1ccccc1Sc1ccccc1CO
inactive: [1] | [2] | [13] | [4] | [5] | [6] | [7] | [8] | [14] | [9] | [10] | [11] | [15] | [12]

Oc1ccccc1C=NCc1ccccc1
inactive: [1] | [2] | [13] | [4] | [5] | [6] | [7] | [8] | [14] | [9] | [10] | [11] | [15] | [12] | [16]

CCC(CC)(CC(=O)Nc1cccc(/C=C/c2nc(C3CCC3)cs2)c1)C(=O)O
inactive: [1] | [2] | [3] | [4] | [6] | [7] | [8] | [14] | [9] | [10] | [11] | [15] | [12]

OC[C@H]1O[C@@H]2O[C@H]3[C@H](O)[C@@H](O)[C@@H](O[C@H]4[C@H](O)[C@@H](O)[C@@H](O[C@H]5[C@H](O)[C@@H](O)[C@@H](O[C@H]6[C@H](O)[C@@H](O)[C@@H](O[C@H]7[C@H](O)[C@@H](O)[C@@H](O[C@H]8[C@H](O)[C@@H](O)[C@@H](O[C@H]1[C@H](O)[C@H]2O)O[C@@H]8CO)O[C@@H]7CO)O[C@@H]6CO)O[C@@H]5CO)O[C@@H]4CO)O[C@@H]3CO
inactive: [1] | [2] | [3] | [4] | [5] | [6] | [7] | [8] | [9] | [10] | [11] | [15] | [12] | [16]

CCOC(=O)c1ccc(N)cc1
inactive: [1] | [2] | [3] | [4] | [5] | [6] | [7] | [8] | [9] | [10] | [11] | [15] | [12]

CCCCCCCCCCCCSCCOCCO
inactive: [1] | [2] | [13] | [4] | [5] | [6] | [7] | [8] | [9] | [10] | [15] | [12]

FC1(F)C(F)(F)C(F)(F)C2(F)C(F)(F)C(F)(F)C(F)(F)C(F)(F)C2(F)C1(F)F (centres undefined)
inactive: [1] | [2] | [13] | [4] | [5] | [6] | [7] | [8] | [14] | [9] | [10] | [11] | [15] | [12]

CCOc1cc(OCC)c(C(=O)CCC(=O)O)cc1OCC
inactive: [1] | [3] | [4] | [5] | [6] | [7] | [8] | [14] | [9] | [10] | [11] | [15] | [12] | [16]

CCc1nn(CCCN2CCN(c3cccc(Cl)c3)CC2)c(=O)n1CCOc1ccccc1
active: [16] 24.6 µM
inactive: [1] | [2] | [7] | [10] | [12]

CC(C)NCC(O)c1ccc2ccccc2c1 (centres undefined)
inactive: [1] | [3] | [13] | [4] | [5] | [6] | [7] | [8] | [9] | [10] | [11] | [15] | [12] | [16]

C#C[C@]1(O)CC[C@H]2[C@@H]3CCC4=Cc5oncc5C[C@]4(C)[C@H]3CC[C@@]21C
inactive: [1] | [2] | [8] | [9] | [10]
active: [16] 24.6 µM

N/C(=N\N=C\c1ccc(Cl)cc1)N/N=C/c1ccc(Cl)cc1
inactive: [1] | [2] | [8] | [10] | [15] | [12]

NC(=S)N/N=C/c1cccnc1
inactive: [1] | [3] | [13] | [4] | [5] | [6] | [7] | [8] | [14] | [9] | [10] | [11] | [15] | [12]

CC(C)Cc1ccc(CC(=O)O)cc1
inactive: [1] | [3] | [13] | [4] | [5] | [6] | [7] | [8] | [10] | [11] | [15] | [12] | [16]

CCN(CC)CCOC(=O)C(Cc1cccc2ccccc12)CC1CCCO1 (centres undefined)
inactive: [1] | [2] | [13] | [4] | [6] | [7] | [8] | [9] | [10] | [11] | [15] | [12]

CC(C)(C)CC(C)(C)c1ccc(O)c(-n2nc3ccccc3n2)c1
inactive: [1] | [3] | [13] | [4] | [6] | [7] | [8] | [14] | [9] | [10] | [11] | [15] | [12]

CCc1oc2ccccc2c1C(=O)c1cc(I)c(O)c(I)c1
inactive: [1] | [2] | [4] | [6] | [8] | [9] | [11] | [15] | [12]

CC(=O)Nc1ccc(OCC(O)CNC(C)C)cc1 (centres undefined)
inactive: [1] | [2] | [13] | [4] | [6] | [7] | [8] | [14] | [11] | [15] | [12] | [16]

CCO[C@@H]1O[C@H](C(COCc2ccccc2)OCc2ccccc2)[C@H](OCc2ccccc2)[C@H]1O (some centres undefined)
active: [14] 26.6 µM
inactive: [1] | [2] | [7] | [8] | [10] | [11] | [12]
